We go through 14 compounds from PubChem BioAssay.

Each structure is given as a SMILES string. The source made the active and inactive calls.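 Rule for the calls, unless noted: active = inhibition at or above 50% at 10 µM; inactive = inhibition below 50%.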

Assay [1] is described as follows: inhibitors of TNFa-induced NFkB p65 translocation, primary screen, imaging, HUVEC, MLSMR starter and 10KST1 sets (AID 438;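 active = inhibition above 20% together with a positive visual image hit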;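 note: compound added about 3h40 before a 20 min TNFalpha stimulation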;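 for inhibition: signal is the nuclear over cytoplasmic p65 intensity ratio per well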). The settings on record: HUVEC TNFa-induced p65 nuclear translocation; cell count: measured here: nuclei count (cytotoxicity indicator), at 2.08 µM; inhibition: at 2 µM, stronger effect = higher value, 0% TNFa-plus-vehicle, 100% no-TNFa wells.
The nature of assay [2]: inhibitors of mutant huntingtin aggregation, primary screen, imaging, exon1htt(103Q)mCFP cells, high-content imaging (AID 483;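 active = visual image review flags a hit and inhibition of aggregation exceeds 20%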;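 note: compound exposure lasted 3 days before fixation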;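 for nuclei count: percent of the per-plate median nuclei count of sample wells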). The settings on record: exon1htt(103Q)mCFP cell line, aggregate imaging, at 2 µM; inhibition of aggregation: stronger effect = higher value; nuclei count: measured here: cell count, toxicity.
A short description of assay [3]: inhibitors of E-selectin induction by TNFa, primary screen, imaging, HUVEC, immunofluorescence, MLSMR starter and 10KST1 sets (AID 487;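 active = visually confirmed hit in the image check and inhibition above 20%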;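 for inhibition: signal is fraction of cell area covered by stained E-selectin grains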;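 for nuclei count: 100% = median nuclei count of all wells on the same plate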). The note with it: HUVEC TNFalpha-induced E-selectin immunofluorescence imaging, at 2 µM; inhibition: stronger effect = higher value; nuclei count: measured here: cell number, toxicity.
The target in assay [4] is Voltage-gated potassium channel subunit beta-2 (Rattus norvegicus) (UniProt P62483). Kind of assay: KvBeta enzyme negative modulators, primary screen, biochemical, NADPH fluorescence (AID 622;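 active = fluorescence slope higher than the sample average by over 3 SD, cut at about -0.22 in these data, passing the limit was not always enough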;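 note: slope of raw intensity against log time taken from 70 to 1610 s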). The settings on record: recombinant KvBeta, 4-cyanobenzaldehyde reduction, at 10 µM, stronger effect = higher value.
For assay [5] the target is unchanged. Kind of assay: KvBeta positive modulators, primary screen, biochemical, NADPH fluorescence (AID 623;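 active = NADPH fluorescence slope more negative than the mean of all samples by about 3 SD, 99.7% confidence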;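 note: fluorescence intensity change per second fitted from 20 to 320 s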). The settings on record: Recombinant KvBeta, NADPH fluorescence decrease slope, 10 min; at 10 µM; stronger effect = lower value.
Assay [6] concerns the target Alpha-2C adrenergic receptor (Homo sapiens) (UniProt P18825). Kind of assay: modulators of alpha2C/GIRK thallium flux, primary screen, cell-based, HEK293 alpha2C/GIRK1/2 (AID 624;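 active = fluorescence slope after compound addition differing from the mean of all screened samples at 99.7% confidence, in either direction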;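 note: slope of fluorescence ratio to pre-addition baseline per second over 15 to 24 s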). The note with it: thallium flux BTC fluorescence, at 10 µM, actives lie on both sides.
The nature of assay [7]: inhibitors of Sendai virus-induced IRF3 signaling, primary screen, TLR/RLR signaling modifier project, cell-based, Sendai virus stimulus, luciferase, 10K MLSCN set (AID 602276).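 Note: firefly luciferase from ISG56 promoter only with Renilla not read in this screen; 0% = Sendai virus plus DMSO and 100% = medium plus DMSO without virus.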 The note with it: HEK293 RL24 IRF3 luciferase reporter, at 10 µM, stronger effect = higher value. Background: A reporter such as luciferase makes a cellular process visible.
A short description of assay [8]: inhibitors of poly I:C-induced TLR3 signaling, primary screen, cell-based, poly I:C stimulus, luciferase, 10K MLSCN set (AID 602277;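 active = inhibition of the reporter signal at or above 50%; inactive = inhibition below 50%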). The settings on record: HEK293-TLR3 RL24 IRF3 luciferase reporter, at 10 µM, stronger effect = higher value.

Sequence of Voltage-gated potassium channel subunit beta-2 (Rattus norvegicus) (P62483 whole entry, looked up): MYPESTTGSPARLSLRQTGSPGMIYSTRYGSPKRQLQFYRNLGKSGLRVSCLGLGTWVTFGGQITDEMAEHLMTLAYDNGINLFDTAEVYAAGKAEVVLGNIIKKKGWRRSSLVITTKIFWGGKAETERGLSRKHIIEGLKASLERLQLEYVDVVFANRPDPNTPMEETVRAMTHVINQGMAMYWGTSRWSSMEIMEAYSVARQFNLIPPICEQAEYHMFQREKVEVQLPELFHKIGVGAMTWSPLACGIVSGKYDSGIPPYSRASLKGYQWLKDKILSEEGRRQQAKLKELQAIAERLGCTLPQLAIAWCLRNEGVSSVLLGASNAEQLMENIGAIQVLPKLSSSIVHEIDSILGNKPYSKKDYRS
Sequence of Alpha-2C adrenergic receptor (Homo sapiens) (P18825 whole entry, looked up): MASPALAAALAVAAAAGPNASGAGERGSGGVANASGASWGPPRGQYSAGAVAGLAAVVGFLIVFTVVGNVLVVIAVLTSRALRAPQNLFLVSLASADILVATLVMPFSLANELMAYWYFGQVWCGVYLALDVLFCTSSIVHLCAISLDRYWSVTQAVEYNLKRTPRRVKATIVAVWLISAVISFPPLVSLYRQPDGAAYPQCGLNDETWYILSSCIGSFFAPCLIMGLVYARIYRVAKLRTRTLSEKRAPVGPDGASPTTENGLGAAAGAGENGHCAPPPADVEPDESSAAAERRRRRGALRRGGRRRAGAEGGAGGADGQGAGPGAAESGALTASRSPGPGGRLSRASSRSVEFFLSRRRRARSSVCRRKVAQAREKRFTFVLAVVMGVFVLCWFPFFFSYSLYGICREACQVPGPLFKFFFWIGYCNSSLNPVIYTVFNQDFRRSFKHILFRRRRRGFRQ

Consider `O=C(NC1=NCCS1)NC12CC3CC(CC(C3)C1)C2`, for which the cell count in assay [1] was 357. Also, the inhibition (commonly the drop in the measured response relative to a control, in per cent) in assay [1] is -3.3% (inactive); in assay [3], -52.9% (inactive); in assay [7], -1.24% (inactive); in assay [8], 12.2% (inactive). Further, in assay [2], the inhibition of aggregation is 6.6% (inactive). Besides, the nuclei count in assay [2] was 96.6%; in assay [3], 101%. In assay [4], the fluorescence slope was -0.598 (inactive). Moreover, the NADPH fluorescence slope in assay [5] is -3.4e-05 (inactive). In assay [6], the slope was 0.00362 (inactive).

With `CCc1nc2scc(-c3ccccc3)c2c(=O)n1N`, the cell count in assay [1] is 414. In addition, the inhibition is 10.9% (inactive) in assay [1], -361% (inactive) in assay [3], -8.38% (inactive) in assay [7] and -30.6% (inactive) in assay [8]. In addition, the inhibition of aggregation in assay [2] is 0% (inactive). Also, the nuclei count in assay [2] came to 98.5%; in assay [3] it was 142%. The fluorescence slope in assay [4] is -0.437 (inactive). Also, in assay [5], the NADPH fluorescence slope is 6.4e-05 (inactive). For the same compound, the slope in assay [6] is 0.00592 (inactive).

On to `CCc1nnc(NC(=O)CSc2nnc(CSc3nc(C)cc(C)n3)n2CC)s1`, for which the cell count in assay [1] was 424. The inhibition in assay [1] is -5% (inactive); in assay [3] it was -40.7% (inactive); in assay [7], -5.81% (inactive); in assay [8] it was -12.1% (inactive). For the same compound, the inhibition of aggregation in assay [2] was -13.6% (inactive). In addition, the values for the nuclei count in assay [2] and in assay [3] were 128% and 129%, respectively. Moreover, the fluorescence slope in assay [4] was -0.37 (inactive). Further, the NADPH fluorescence slope in assay [5] is 8.3e-06 (inactive). The slope in assay [6] is 0.00824 (inactive).

In the case of `CCn1c(=O)c(C(=O)Nc2cccnc2)c(O)c2ccccc21`, the cell count in assay [1] was found to be 362. The inhibition is 4.1% (inactive) in assay [1], -39.9% (inactive) in assay [3], -1.35% (inactive) in assay [7] and -9.19% (inactive) in assay [8]. Further, the inhibition of aggregation in assay [2] was 7% (inactive). Besides, the nuclei count in assay [2] stood at 105%; in assay [3], 107%. Also, the fluorescence slope in assay [4] was -0.465 (inactive). Moreover, in assay [5], the NADPH fluorescence slope was -4.5e-05 (inactive). The slope in assay [6] is 0.00569 (inactive).

Turning to `CC(C)n1nc(C(=O)Nc2nc3ccc(S(C)(=O)=O)cc3s2)c2ccccc2c1=O`, the cell count in assay [1] turned out to be 452. Moreover, the inhibition in assay [1] was -6.8% (inactive); in assay [3], -52.1% (inactive); in assay [7], 18.5% (inactive); in assay [8] it was 29.9% (inactive). Besides, the inhibition of aggregation in assay [2] was -5.5% (inactive). Further, the nuclei count amounted to 35.2% in assay [2] and 117% in assay [3]. For the same compound, in assay [4], the fluorescence slope is -0.265 (inactive). For the same compound, the NADPH fluorescence slope in assay [5] is -2.5e-05 (inactive). The slope in assay [6] was 0.00538 (inactive).

With `CCOC(=O)C1=C(O)C(=O)N(c2ccc(S(N)(=O)=O)cc2)C1c1ccccc1` (centres undefined), in assay [1], the cell count turned out to be 431. The inhibition was -0.4% (inactive) in assay [1], -31.8% (inactive) in assay [3], 2.23% (inactive) in assay [7] and -14.6% (inactive) in assay [8]. Besides, in assay [2], the inhibition of aggregation was -10.8% (inactive). The nuclei count is 108% in assay [2] and 117% in assay [3]. Moreover, the fluorescence slope in assay [4] is -0.61 (inactive). Moreover, in assay [5], the NADPH fluorescence slope is -1.5e-05 (inactive). Moreover, the slope in assay [6] is 0.00391 (inactive).

`COc1cccc(NC(=O)c2nc3nc(C)cc(C(F)F)n3n2)c1`: the cell count in assay [1] was 641. Moreover, the inhibition was -2.9% (inactive) in assay [1], -34.9% (inactive) in assay [3], 3.8% (inactive) in assay [7] and 4.85% (inactive) in assay [8]. Further, the inhibition of aggregation in assay [2] was 1.9% (inactive). The nuclei count in assay [2] stood at 68.8%; in assay [3], 96.6%. For the same compound, the fluorescence slope in assay [4] is -0.567 (inactive). In addition, the NADPH fluorescence slope in assay [5] is -5.2e-05 (inactive). For the same compound, the slope in assay [6] is 0.00736 (inactive).

`O=C(CCSc1nc(-c2ccco2)cc(C(F)(F)F)n1)NCCc1ccccc1`: the cell count in assay [1] is 491. Also, the inhibition is -8.3% (inactive) in assay [1], 23.2% (inactive) in assay [3], -7.29% (inactive) in assay [7] and -52.7% (inactive) in assay [8]. In addition, the inhibition of aggregation in assay [2] was -16.1% (inactive). For the same compound, the results for the nuclei count in assay [2] and in assay [3] were 106% and 104%, respectively. For the same compound, the fluorescence slope in assay [4] is -0.387 (inactive). Also, the NADPH fluorescence slope in assay [5] is -3.6e-05 (inactive). In assay [6], the slope is 0.00564 (inactive).

`CC1CCC(NC(=O)Cn2ncc3ccccc32)CC1` (centres undefined): in assay [1], the cell count came out at 728. In addition, the inhibition was -3.7% (inactive) in assay [1], -59.2% (inactive) in assay [3], -43.1% (inactive) in assay [7] and -111% (inactive) in assay [8]. Also, in assay [2], the inhibition of aggregation was -13.1% (inactive). For the same compound, the nuclei count in assay [2] stood at 118%; in assay [3], 106%. Moreover, the fluorescence slope in assay [4] was -0.577 (inactive). For the same compound, in assay [5], the NADPH fluorescence slope is -4.8e-05 (inactive). For the same compound, in assay [6], the slope is 0.00746 (inactive).

In the case of `CC(=O)Nc1ccc(S(=O)(=O)CCC#N)cc1`, the cell count in assay [1] came out at 424. Further, the inhibition is 7.2% (inactive) in assay [1], -113% (inactive) in assay [3], 11.9% (inactive) in assay [7] and 20% (inactive) in assay [8]. Besides, in assay [2], the inhibition of aggregation was 2.2% (inactive). In addition, the nuclei count in assay [2] was found to be 90.4%; in assay [3] it was 107%. For the same compound, in assay [4], the fluorescence slope is -0.482 (inactive). Besides, the NADPH fluorescence slope in assay [5] is -3.9e-05 (inactive). The slope in assay [6] was 0.00638 (inactive).

On to `O=C(Cn1nc(-c2ccc3c(c2)OCCO3)ccc1=O)Nc1ccc(N2CCOCC2)cc1`, for which the cell count in assay [1] was found to be 270. Moreover, the inhibition in assay [1] was 11.8% (inactive); in assay [3], -60.3% (inactive); in assay [7], 2.21% (inactive); in assay [8] it was 21% (inactive). The inhibition of aggregation in assay [2] is -53.9% (inactive). Further, the nuclei count came out at 90.7% in assay [2] and 111% in assay [3]. In addition, in assay [4], the fluorescence slope is -0.429 (inactive). Further, the NADPH fluorescence slope in assay [5] is -5.2e-05 (inactive). In addition, in assay [6], the slope is 0.00403 (inactive).

As to `Cc1cc(C(F)(F)F)nn1Cc1ccc(C(=O)NCc2ccco2)o1`, in assay [1], the cell count is 597. In addition, the inhibition in assay [1] is -2.1% (inactive); in assay [3], -36% (inactive); in assay [7], -1.39% (inactive); in assay [8], -36.9% (inactive). Further, the inhibition of aggregation in assay [2] is 2% (inactive). In addition, the nuclei count in assay [2] came to 106%; in assay [3], 108%. Further, the fluorescence slope in assay [4] was -0.568 (inactive). The NADPH fluorescence slope in assay [5] is -2.7e-05 (inactive). The slope in assay [6] was 0.00427 (inactive).

As to `COc1ccc(N2CCN(c3ccc(N)cc3C#N)CC2)cc1`, the cell count in assay [1] was found to be 744. Also, the inhibition in assay [1] is -6.6% (inactive); in assay [3], -65.8% (inactive); in assay [7] it was 3.39% (inactive); in assay [8], 21.5% (inactive). Besides, in assay [2], the inhibition of aggregation is 28.1% (inactive). In addition, the results for the nuclei count in assay [2] and in assay [3] were 102% and 104%, respectively. The fluorescence slope in assay [4] is -0.593 (inactive). Moreover, in assay [5], the NADPH fluorescence slope was -2.3e-05 (inactive). Further, the slope in assay [6] is 0.00782 (inactive).

`Cc1ccc(NC(=O)CN(c2ccc3c(c2)OCO3)S(=O)(=O)c2c(C)n[nH]c2C)cc1`: the cell count in assay [1] was 768. Further, the inhibition was -12.5% (inactive) in assay [1], -39.7% (inactive) in assay [3], 6.09% (inactive) in assay [7] and 17.9% (inactive) in assay [8]. For the same compound, the inhibition of aggregation in assay [2] is -29.4% (inactive). For the same compound, the nuclei count is 108% in assay [2] and 101% in assay [3]. For the same compound, the fluorescence slope in assay [4] is -0.42 (inactive). Further, the NADPH fluorescence slope in assay [5] is -5.2e-05 (inactive). Further, the slope in assay [6] is 0.00614 (inactive).
